Measurements reported in the supplement of paper PMC11001985.
Unmarked numbers belong to inactive results.

compound: C#CCNC(=O)CCSSCCC(=O)NCCc1ccc(C=O)c(C=O)c1; assay: lysine labeling ratio R10:1 (500 µM / 50 µM probe), SILAC-ABPP in living cells; higher = lower intrinsic lysine reactivity toward the probe, active = 2 or less; settings: HeLa; probe concentrations 500 vs 50 µM
Outline: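 Each lysine carries an R value: the filtered median of MS1 peptide ratios of high probe to low probe, with the median then taken over forward and reverse replicates. These came from living SILAC light and heavy HeLa cells in PBS at room temperature labelled with an alkyne-tagged, disulfide-linked lysine probe at 500 µM or 50 µM, in forward and reverse swaps. The lysates were mixed, clicked to biotin-azide, trypsin-digested, captured on neutravidin, released by DTT, alkylated and run by LC-MS/MS on a TIMS-TOF Pro. The highest value allowed is 20.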

UniProt O43854, sequence (O43854 whole entry): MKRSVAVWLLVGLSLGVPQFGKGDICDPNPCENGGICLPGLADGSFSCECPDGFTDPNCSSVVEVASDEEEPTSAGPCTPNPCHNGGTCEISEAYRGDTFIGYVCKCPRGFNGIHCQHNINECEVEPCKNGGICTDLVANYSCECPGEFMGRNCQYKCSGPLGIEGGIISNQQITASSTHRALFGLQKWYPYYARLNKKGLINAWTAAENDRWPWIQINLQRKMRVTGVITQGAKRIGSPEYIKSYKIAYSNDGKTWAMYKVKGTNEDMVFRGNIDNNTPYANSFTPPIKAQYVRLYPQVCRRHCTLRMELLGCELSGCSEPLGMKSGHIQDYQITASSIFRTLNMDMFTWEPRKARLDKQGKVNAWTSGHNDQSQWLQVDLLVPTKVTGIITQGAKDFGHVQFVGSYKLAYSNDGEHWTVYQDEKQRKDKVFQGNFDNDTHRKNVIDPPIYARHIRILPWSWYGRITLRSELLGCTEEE
UniProt Q12797, sequence (Q12797 whole entry): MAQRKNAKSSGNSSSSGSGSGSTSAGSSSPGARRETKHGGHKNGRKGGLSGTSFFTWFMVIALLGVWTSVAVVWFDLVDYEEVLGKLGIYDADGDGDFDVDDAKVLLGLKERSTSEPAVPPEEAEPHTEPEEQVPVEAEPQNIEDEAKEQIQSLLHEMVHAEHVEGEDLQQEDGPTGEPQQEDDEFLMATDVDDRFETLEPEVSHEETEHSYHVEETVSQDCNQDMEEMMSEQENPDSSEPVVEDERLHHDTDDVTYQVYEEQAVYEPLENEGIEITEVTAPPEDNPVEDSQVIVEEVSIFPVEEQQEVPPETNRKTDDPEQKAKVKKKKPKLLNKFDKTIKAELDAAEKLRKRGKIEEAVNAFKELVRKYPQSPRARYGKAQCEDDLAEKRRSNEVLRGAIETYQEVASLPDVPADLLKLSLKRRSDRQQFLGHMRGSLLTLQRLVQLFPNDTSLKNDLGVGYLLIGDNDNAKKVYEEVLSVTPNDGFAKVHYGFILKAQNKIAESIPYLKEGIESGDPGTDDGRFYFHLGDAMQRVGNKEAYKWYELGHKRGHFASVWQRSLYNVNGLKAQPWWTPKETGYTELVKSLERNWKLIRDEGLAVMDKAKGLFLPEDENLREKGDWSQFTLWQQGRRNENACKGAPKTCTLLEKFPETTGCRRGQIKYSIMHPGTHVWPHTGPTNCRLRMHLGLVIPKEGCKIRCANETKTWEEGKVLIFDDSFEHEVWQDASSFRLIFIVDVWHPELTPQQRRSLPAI
UniProt P17342, sequence (P17342 whole entry): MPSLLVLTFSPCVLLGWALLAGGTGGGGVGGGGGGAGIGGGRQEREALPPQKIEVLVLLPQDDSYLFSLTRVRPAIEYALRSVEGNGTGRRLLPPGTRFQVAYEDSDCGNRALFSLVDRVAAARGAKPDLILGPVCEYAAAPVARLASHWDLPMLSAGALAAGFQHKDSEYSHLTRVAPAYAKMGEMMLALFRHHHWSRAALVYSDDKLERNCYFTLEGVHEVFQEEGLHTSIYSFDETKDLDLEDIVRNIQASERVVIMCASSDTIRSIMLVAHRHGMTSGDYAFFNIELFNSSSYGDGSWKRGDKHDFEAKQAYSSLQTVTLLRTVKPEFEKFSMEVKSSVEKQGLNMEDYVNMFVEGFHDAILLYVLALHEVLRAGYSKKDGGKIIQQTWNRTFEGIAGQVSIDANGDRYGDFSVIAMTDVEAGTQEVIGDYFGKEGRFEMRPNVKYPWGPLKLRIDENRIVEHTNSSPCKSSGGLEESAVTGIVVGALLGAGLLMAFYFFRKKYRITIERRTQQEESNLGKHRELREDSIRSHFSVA
UniProt Q9BUQ8, sequence (Q9BUQ8 whole entry): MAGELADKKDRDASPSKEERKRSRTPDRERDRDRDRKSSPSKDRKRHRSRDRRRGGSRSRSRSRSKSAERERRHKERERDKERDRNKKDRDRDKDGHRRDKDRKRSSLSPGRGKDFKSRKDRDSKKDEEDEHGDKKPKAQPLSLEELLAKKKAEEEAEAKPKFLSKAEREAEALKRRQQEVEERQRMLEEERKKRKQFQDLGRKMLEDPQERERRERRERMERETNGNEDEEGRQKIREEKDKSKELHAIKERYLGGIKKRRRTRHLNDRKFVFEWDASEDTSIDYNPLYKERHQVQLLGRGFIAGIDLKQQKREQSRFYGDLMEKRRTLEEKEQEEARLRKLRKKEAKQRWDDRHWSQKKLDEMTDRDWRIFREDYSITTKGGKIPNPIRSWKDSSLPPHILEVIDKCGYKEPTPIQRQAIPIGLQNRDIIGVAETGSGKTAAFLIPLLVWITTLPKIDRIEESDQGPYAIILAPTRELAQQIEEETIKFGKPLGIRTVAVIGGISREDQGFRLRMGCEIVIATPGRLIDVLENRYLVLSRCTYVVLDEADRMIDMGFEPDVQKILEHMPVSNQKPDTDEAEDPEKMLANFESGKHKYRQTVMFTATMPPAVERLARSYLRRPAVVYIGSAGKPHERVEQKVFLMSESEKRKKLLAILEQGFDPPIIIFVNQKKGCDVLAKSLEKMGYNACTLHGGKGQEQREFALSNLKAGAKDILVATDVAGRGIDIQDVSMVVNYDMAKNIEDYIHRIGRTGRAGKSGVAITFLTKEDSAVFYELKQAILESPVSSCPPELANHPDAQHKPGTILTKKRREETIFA
UniProt P13667, sequence (P13667 whole entry): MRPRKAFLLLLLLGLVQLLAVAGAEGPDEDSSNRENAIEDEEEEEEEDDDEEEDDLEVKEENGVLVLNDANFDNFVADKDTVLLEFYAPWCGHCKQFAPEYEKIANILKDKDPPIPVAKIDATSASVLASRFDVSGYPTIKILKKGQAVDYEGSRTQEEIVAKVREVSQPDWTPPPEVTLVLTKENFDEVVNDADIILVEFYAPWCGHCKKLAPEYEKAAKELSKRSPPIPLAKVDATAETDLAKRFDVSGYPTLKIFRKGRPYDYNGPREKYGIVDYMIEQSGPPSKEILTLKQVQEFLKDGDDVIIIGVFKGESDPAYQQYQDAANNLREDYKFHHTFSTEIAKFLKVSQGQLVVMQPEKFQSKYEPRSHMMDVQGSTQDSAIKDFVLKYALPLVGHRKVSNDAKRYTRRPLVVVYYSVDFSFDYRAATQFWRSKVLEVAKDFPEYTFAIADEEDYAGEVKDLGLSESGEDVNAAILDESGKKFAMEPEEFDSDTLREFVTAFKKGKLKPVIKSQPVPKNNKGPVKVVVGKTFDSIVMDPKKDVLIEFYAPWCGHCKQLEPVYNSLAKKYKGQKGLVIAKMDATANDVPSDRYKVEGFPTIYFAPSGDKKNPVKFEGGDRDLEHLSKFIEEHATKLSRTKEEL
UniProt Q92729, sequence (Q92729 whole entry): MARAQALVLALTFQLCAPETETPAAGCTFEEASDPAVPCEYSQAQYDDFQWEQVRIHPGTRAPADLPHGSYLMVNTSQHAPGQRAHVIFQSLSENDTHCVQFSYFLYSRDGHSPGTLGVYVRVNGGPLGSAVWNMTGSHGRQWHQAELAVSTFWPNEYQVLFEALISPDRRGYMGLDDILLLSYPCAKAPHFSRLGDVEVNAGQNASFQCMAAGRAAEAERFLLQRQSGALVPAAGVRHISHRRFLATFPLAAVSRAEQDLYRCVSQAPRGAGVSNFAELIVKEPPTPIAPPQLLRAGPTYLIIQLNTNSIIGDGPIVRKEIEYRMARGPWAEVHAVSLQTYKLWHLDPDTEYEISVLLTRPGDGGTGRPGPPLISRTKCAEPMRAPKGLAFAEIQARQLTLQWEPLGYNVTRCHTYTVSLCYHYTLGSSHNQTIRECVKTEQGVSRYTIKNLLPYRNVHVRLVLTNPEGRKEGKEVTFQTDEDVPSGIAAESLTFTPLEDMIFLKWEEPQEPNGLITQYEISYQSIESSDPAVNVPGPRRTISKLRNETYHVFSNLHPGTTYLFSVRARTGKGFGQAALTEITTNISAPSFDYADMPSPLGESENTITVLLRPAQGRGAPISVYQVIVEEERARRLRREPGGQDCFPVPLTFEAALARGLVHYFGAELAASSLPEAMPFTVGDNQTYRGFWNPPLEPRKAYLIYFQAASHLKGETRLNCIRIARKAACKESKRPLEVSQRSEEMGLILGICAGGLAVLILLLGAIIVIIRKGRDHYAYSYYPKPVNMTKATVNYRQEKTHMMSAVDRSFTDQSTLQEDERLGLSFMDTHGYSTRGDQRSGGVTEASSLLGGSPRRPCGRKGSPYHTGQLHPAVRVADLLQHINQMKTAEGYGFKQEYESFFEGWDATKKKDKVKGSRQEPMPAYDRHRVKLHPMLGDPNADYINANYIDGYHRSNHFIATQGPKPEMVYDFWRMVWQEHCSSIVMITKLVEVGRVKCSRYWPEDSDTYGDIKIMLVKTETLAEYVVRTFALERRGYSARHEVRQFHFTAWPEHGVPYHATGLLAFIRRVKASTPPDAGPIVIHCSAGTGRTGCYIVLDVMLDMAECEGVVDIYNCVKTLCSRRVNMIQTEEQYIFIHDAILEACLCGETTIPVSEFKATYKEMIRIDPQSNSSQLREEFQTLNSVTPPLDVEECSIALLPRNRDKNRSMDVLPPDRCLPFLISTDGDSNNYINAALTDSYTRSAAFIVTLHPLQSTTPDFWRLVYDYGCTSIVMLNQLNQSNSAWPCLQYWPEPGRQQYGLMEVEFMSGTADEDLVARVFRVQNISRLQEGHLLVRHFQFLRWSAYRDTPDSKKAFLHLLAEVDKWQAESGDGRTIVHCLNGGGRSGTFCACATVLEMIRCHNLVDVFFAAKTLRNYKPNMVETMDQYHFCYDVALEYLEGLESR
UniProt P61604, sequence (P61604 whole entry): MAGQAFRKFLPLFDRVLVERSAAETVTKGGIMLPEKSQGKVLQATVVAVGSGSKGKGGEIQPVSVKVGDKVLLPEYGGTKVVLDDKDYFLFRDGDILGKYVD

| Target | lysine labeling ratio R10:1 |
| --- | --- |
| ZMPSTE24 (lysine site: K259) (UniProt O75844) | 2.08 |
| CDH13 (lysine site: K74) (UniProt P55290) | 5.06 |
| LMAN1 (lysine site: K372) (UniProt P49257) | 2.72 |
| EDIL3 (lysine site: K426) (UniProt O43854) | 2.91 |
| DDR1 (lysine site: K112) (UniProt Q08345) | 2.03 |
| PDIA4 (lysine site: K366) (UniProt P13667) | 1.22 (active) |
| RPL4 (lysine site: K259) (UniProt P36578) | 1.88 (active) |
| ACTN4 (lysine site: K632) (UniProt O43707) | 4.35 |
| ASPH (lysine site: K552) (UniProt Q12797) | 4.2 |
| TKT (lysine site: K353) (UniProt P29401) | 6 |
| ITGB1 (lysine site: K136) (UniProt P05556) | 1.75 (active) |
| NPR3 (lysine site: K456) (UniProt P17342) | 0.78 (active) |
| UniProt Q92729 (lysine site: K388) | 3.11 |
| HNRNPA2B1 (lysine site: K120) (UniProt P22626) | 5.33 |
| FLNA (lysine site: K523) (UniProt P21333) | 3.84 |
| F11R (lysine site: K63) (UniProt Q9Y624) | 2.75 |
| HMOX1 (lysine site: K243) (UniProt P09601) | 1.07 (active) |
| HSPE1 (lysine site: K8) (UniProt P61604) | 4.22 |
| SPTBN1 (lysine site: K1063) (UniProt Q01082) | 7.24 |
| UniProt Q9UHN6 (lysine site: K887) | 1.21 (active) |
| DDX23 (lysine site: K196) (UniProt Q9BUQ8) | 1.64 (active) |
| HSPA9 (lysine site: K76) (UniProt P38646) | 3.36 |
| LTF (lysine site: K476) (UniProt P02788) | 0.862 (active) |
